Screening results: PubChem BioAssay, several laboratories
AHR act: human AHR activation; P35869; AHR-responsive luciferase reporter cells, luminescence; activation, % at 5 µM; actives 2.5% (n = 320,000); in the data active = activation above about 47%;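 note: 0% = vehicle wells and 100% = reference agonist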
A3G deaminase: APOBEC3G (human) deaminase inhibition. Q9HC16. recombinant A3G, ssDNA deamination FAM/TAMRA fluorescence. inhibition, % at 20 µM. actives 0.28% (n = 330,000). AID 493012;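 active = inhibition of at least 40% at 20 µM, with no more than 30% in the related APOBEC3A deaminase screen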;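 note: plate controls were DMSO wells with A3G for no effect and wells lacking A3G enzyme for full effect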
A3A deaminase: human APOBEC3A DNA deaminase inhibition; P31941; recombinant A3A, FAM/TAMRA ssDNA deamination fluorescence; inhibition, % at 20 µM; actives 0.41% (n = 330,000);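 active = at least 40% inhibition at 20 µM here, with at most 30% in a related deaminase screen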;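 note: plate controls were A3A with DMSO for no effect and wells lacking A3A enzyme for full effect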
Target sequence (P31941 whole entry, looked up): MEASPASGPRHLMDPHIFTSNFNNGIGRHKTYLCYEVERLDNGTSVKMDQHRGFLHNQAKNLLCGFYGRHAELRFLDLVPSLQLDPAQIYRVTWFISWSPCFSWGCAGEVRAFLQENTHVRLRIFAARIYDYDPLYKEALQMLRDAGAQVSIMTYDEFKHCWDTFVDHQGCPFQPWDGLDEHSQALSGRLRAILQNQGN
NTR1 agonist: agonists of human neurotensin receptor NTR1; actives 0.17% (n = 330,000); AID 493036; activation, % at 20 µM; NTR1-U2OS beta-arrestin-GFP spot imaging, agonist mode; P30989;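 active = activation at or above 40% of the spot to cytoplasm intensity ratio, with at least 20 cells analyzed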;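 note: 0% = DMSO without peptide and 100% = 100 nM NTR1 peptide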
Target sequence (P30989 whole entry, looked up): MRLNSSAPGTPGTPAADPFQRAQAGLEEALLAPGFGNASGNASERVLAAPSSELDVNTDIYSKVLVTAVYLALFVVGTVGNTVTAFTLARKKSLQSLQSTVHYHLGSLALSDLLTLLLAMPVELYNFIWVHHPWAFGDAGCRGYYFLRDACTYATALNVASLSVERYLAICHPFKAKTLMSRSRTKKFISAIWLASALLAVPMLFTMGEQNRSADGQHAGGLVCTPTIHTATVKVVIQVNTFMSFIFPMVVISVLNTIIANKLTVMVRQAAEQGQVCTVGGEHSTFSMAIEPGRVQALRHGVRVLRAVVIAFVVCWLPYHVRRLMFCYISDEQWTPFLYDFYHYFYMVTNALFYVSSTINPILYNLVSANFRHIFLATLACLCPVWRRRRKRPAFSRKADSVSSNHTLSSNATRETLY
Active calls of the source: *; . = no result given. A selection: hits, their analogues and other compounds. The true share with any hit is near 3.2%.

SMILES | AHR act | A3G deaminase | A3A deaminase | NTR1 agonist
COc1ccc(/C=N/NC(=O)c2cccc(C(=O)N/N=C/c3ccc(OC)cc3)n2)cc1 | 5 | -9 | 0 | -1
O=c1c2[nH]c3ccccc3c2nc2n1CCS2 | 57* | -3 | 0 | -2
C/C(=N\NC(N)=S)c1ccc(-n2ccnc2)cc1 | 113* | -10 | -4 | 1
COc1cc([N+](=O)[O-])ccc1NC(=S)NNC(=O)CCC(=O)Nc1ccccc1Cl | 3 | -10 | -5 | 1
COc1cccc2sc(NN)nc12 | 33 | -3 | -3 | 0
CCC(=O)Nc1ccc(OCC2CCCO2)cc1 (configuration not stated) | 1 | -3 | -4 | -1
O=c1[nH]c(CS(=O)(=O)c2ccccc2)nc2ccccc12 | 74* | -5 | 1 | 0
O=C(/C=C/c1ccccc1Cl)Nc1ccncc1 | -3 | -6 | -17 | 0
Cc1cc(/C=C2/NC(=O)N(c3ccccc3)C2=O)c(C)n1-c1cccnc1 | 109* | -5 | -3 | -1
NC(=S)NNc1ccnc2cc(Cl)ccc12 | 4 | 17 | 2 | -1
CCCCNC(=O)c1cc2cc(CC)ccc2[nH]1 | 16 | -7 | -2 | 3
O=C(CSc1nnc(CNC(=O)c2cccs2)o1)Nc1ccccc1C(F)(F)F | 5 | -10 | -7 | -1
CCOC(=O)C(CCCP(=O)(c1ccccc1)c1ccccc1)(NC(C)=O)C(=O)OCC | 1 | -5 | 2 | 1
Cc1nn(Cc2ccc(F)cc2)c2sc(C(=O)Nc3ccccc3N3CCOCC3)cc12 | 5 | -1 | 0 | 9
O=C(N/N=C/c1cccc(O)c1)c1cc(-c2ccc3c(c2)OCO3)n[nH]1 | 117* | -7 | -2 | -1
Cc1c(C(=O)Nc2ccccc2F)sc2ncn(CC(=O)N3CCOCC3)c(=O)c12 | 0 | -6 | -10 | 0
Clc1ccccc1Cn1nnc(-c2ccccc2)n1 | 41 | -7 | -2 | 2
Cc1[nH]c(=S)c(C#N)c(-c2ccco2)c1C(=O)N(C)C | 1 | 34 | 46 | -1
Cc1ccc(NC(=O)C2Oc3ccccc3OC2C)cc1 (configuration not stated) | 51* | -11 | -4 | 1
CC(=O)c1ccc(NC(=O)C(Cc2ccccc2)n2cccc2)cc1 (configuration not stated) | 0 | 4 | -1 | 0
Cc1cc(C)cc(NCc2cc(=O)oc3cc(-c4ccccc4)c(O)cc23)c1 | 50* | -4 | 1 | 4
COc1ccc(/C=N/OCC(=O)N=Nc2c(O)[nH]c3ccc(Br)cc23)cc1OC | 78* | -3 | 0 | 6
Cc1ccc(-n2[nH]c(C)c(C=Nc3ccc(Br)cn3)c2=O)cc1 | 71* | -9 | 4 | 9
CC[C@]12c3[nH]c4ccc(OC)cc4c3CCN1C(=O)C(CC(=O)NCCc1ccccn1)C[C@@H]2C(=O)N1CCN(C(=O)c2ccco2)CC1 (some centres not stated) | . | 6 | 4 | 3
Cc1ccc(/C=C/C(=O)Nc2cccc(S(=O)(=O)N3CCOCC3)c2)o1 | 59* | -8 | 5 | -1
SMILES | AHR act | A3G deaminase | A3A deaminase | NTR1 agonist
Cc1nnc(SC(C)C(=O)Nc2ccc(N3CCOCC3)cc2)n1Cc1ccccc1 (configuration not stated) | . | -12 | -3 | 0
Cc1nnc(SCC(=O)Nc2nccs2)n1C(C)C | -1 | -6 | -1 | 1
CCOC(=O)CN1C(=O)N[C@@H](c2cccs2)C(C(=O)OC)=C1C | 2 | 3 | 1 | -8
CCOC(=O)c1ccc(NC(=O)C2CCCN(c3cnccn3)C2)cc1 (configuration not stated) | 63* | -2 | 2 | 0
CCc1ccc2oc(-c3cc(N)ccc3Cl)nc2c1 | 49* | -3 | -2 | 2
Cc1cc(-c2nc3cccnc3s2)ccc1NS(=O)(=O)c1ccc2c(c1)OCCO2 | 48* | -3 | 1 | -2
Cc1ccc(C(=O)N/C(=C\c2ccc(Cl)cc2)C(=O)NCCN2CCOCC2)cc1 | 0 | 1 | 5 | 0
N#C/C(=C\Nc1ccc2cn[nH]c2c1)c1nc(-c2ccc(Cl)cc2)cs1 | 52* | -9 | -5 | 4
N#C/C(=C\c1ccc(-c2ccccc2[N+](=O)[O-])o1)C(=O)Nc1nc(-c2cccs2)cs1 | 59* | -3 | 3 | 5
COc1ccc(OC)c(NC(=O)NCc2cccnc2)c1 | 58* | -2 | -1 | 2
CC(=O)Nc1ccc(N2C(C(C)=O)=NN(c3ccc(Cl)cc3)C2c2sccc2C)cc1 (configuration not stated) | 66* | -1 | -1 | 7
CCCOc1ccc(NC(=O)CC2C(=O)Nc3ccccc3N2CC(=O)N2CCCC2)cc1 (configuration not stated) | 5 | -7 | -4 | 1
COC(=O)C1=C(C)N(Cc2ccccc2)C(=NCCc2c[nH]c3ccccc23)N[C@H]1c1cccc(C(F)(F)F)c1 | 36 | 13 | 25 | 17
COc1cccc(/C=N/Nc2nnc(C)n2N)c1OCc1ccccc1Cl | 57* | 1 | 1 | 2
COc1ccccc1/C=C/C(=O)NCCc1ccccn1 | 63* | -10 | -2 | 0
Cc1nc(NCCc2ccccc2)c2oc3ccccc3c2n1 | 64* | -7 | -1 | 8
COCCN1C(=O)N[C@H](c2cccc(C(F)(F)F)c2)C(C(=O)OC)=C1C | 1 | -7 | 5 | 5
CCNC(=S)N(CCc1c(C)[nH]c2ccc(Cl)cc12)Cc1ccco1 | 47* | -8 | -4 | 21
O=C(CSc1nc2ncccc2[nH]1)NCc1ccco1 | 0 | -2 | -2 | -2
CCOc1ccccc1NC(=O)CSc1nnc2ccc(-c3ccccn3)nn12 | 16 | -4 | 1 | 1
N/C(=N\OC(=O)c1ccc(F)cc1)c1ccccc1 | 60* | -6 | 4 | 5
CC(C)=CCOc1c2ccoc2c(OCC=C(C)C)c2oc(=O)ccc12 | 40 | 0 | 3 | 0
Cc1ccccc1-n1c(-c2ccc(Br)o2)n[nH]c1=S | -2 | 27 | -1 | 0
CCOC(=O)c1sc(N)c(C#N)c1CSc1nc2ccc(C)cc2[nH]1 | 70* | -6 | -3 | 0
CCCC(C(=O)Nc1ccc(C)c(S(=O)(=O)N2CCOCC2)c1)c1ccccc1 (configuration not stated) | -2 | -6 | -2 | -1
SMILES | AHR act | A3G deaminase | A3A deaminase | NTR1 agonist
O=C(Nc1ccc(F)cc1)C(Sc1nc2ccccc2[nH]1)c1ccccc1 (configuration not stated) | 69* | -8 | -7 | 5
O=C1C2C(c3ccccc3)C=CC(c3ccccc3)C2C(=O)N1c1ccccn1 (configuration not stated) | -2 | -1 | 0 | -1
Cc1cc(=O)oc2c(C(=O)/C=C\c3cccs3)c(O)ccc12 | 73* | -2 | 1 | 5
O=C(CN(C(=O)c1csnn1)c1cccc(C(F)(F)F)c1)NCCc1ccccc1 | 0 | -9 | -3 | -1
O=C1Nc2ccccc2S/C1=C\C(=O)N1CCCC1 | 64* | 0 | 1 | 0
O=C(c1cn(-c2ccccc2)nc1-c1cccnc1)N1CCCC(C(F)(F)F)C1 (configuration not stated) | 1 | -8 | -1 | 4
O=[N+]([O-])/C=C/c1c(OCc2ccccc2)ccc2ccccc12 | 20 | -8 | 0 | 61*
CCn1c(=O)cc(OCC(=O)NCc2cccs2)c2ccccc21 | 68* | -2 | -1 | 2
CCC(C)(C)NC(=O)C(c1ccc(OC)cc1)N(C(=O)CCC(=O)Nc1cc(C)on1)c1ccc2c(c1)OCO2 (configuration not stated) | -1 | -6 | -1 | 2
O=[N+]([O-])c1ccc(O)c(C=Nc2cccc3ccccc23)c1 | 52* | 9 | -2 | 3
O=C(NCc1ccc2c(c1)OCO2)c1cccc2c1C(=O)N(C1CCCCC1)C2 | 0 | -11 | -3 | 2
Cn1nc(-c2ccc(Cl)cc2)c2cc(C(=O)NCC3CCCO3)sc21 (configuration not stated) | 57* | -3 | -5 | 5
C=CCn1c(=N)n(CC(=O)c2ccc(OC)cc2)c2ccccc21 | 67* | -6 | -6 | 0
